Reference: PubChem BioAssay AID651725 (National Center for Advancing Translational Sciences (NCATS), 2012)
Hit rate of the full screen: of about 360,000 compounds, about 2,000 (0.56%) were called active. About 2% were inconclusive and are not listed. Rule as the data show it: active = activity change below about -65%; inconclusive = mostly about -30% to -63%; inactive = weaker than that. The full list was thinned out, with actives kept by preference.

molecular target: Homeobox protein SIX1 (Homo sapiens) + Protein phosphatase EYA2 (Homo sapiens) (UniProt Q15475+O00167); assay: qHTS Assay for Inhibitors of the Six1/Eya2 Interaction; conditions: AlphaScreen GST-Six1/His-Eya2 binding, biochemical; stronger effect = lower value
Procedure, shortened: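 Homogeneous AlphaScreen proximity assay pairing GST-Six1 with His-tagged Eya2 (added as 5X mix: 250 nM and 500 nM) in 50 mM Tris pH 8.0, 300 mM NaCl, 1 mM TCEP. Glutathione donor and nickel acceptor beads; 1 h, 37 °C, dark.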
% is scaled to controls: 0 for no effect and ±100 for the full control effect.

Chain of Homeobox protein SIX1 (Homo sapiens) + Protein phosphatase EYA2 (Homo sapiens) (O00167 whole entry, looked up): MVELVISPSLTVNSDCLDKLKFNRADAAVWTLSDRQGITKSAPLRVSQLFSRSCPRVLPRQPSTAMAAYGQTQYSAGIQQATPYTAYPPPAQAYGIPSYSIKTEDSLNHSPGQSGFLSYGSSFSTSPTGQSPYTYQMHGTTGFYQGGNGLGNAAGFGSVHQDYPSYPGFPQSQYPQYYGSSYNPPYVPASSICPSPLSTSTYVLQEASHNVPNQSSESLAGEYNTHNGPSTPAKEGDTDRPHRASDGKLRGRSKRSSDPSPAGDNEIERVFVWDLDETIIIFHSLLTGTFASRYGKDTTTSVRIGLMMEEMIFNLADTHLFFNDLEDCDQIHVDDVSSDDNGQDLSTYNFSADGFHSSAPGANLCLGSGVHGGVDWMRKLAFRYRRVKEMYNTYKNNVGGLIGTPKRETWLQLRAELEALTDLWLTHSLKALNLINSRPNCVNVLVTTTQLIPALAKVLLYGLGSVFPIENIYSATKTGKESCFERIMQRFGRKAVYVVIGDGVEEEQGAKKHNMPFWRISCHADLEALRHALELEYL
Chain of Homeobox protein SIX1 (Homo sapiens) + Protein phosphatase EYA2 (Homo sapiens) (Q15475 whole entry, looked up): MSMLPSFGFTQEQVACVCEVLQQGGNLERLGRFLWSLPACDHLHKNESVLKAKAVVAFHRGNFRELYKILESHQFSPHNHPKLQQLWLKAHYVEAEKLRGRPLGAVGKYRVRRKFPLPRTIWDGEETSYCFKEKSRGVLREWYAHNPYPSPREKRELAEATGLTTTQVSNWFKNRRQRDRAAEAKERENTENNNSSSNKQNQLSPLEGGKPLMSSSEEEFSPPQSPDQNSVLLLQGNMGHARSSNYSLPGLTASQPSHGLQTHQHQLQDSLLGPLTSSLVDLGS

SMILES | activity change
COC(=O)[C@@]12C[C@@H](CC(=O)NCCCCc3ccccc3)C(=O)N(Cc3ccccc3)C1=CCC(C)(C)C2 | -3.62% (inactive)
Fc1ccccc1Cc1ccc(Cl)nn1 | 4.04% (inactive)
COc1ccc2c(c1)CCCO[C@]21O[C@H](CCO)C[C@H](O)[C@H]1O | 6.3% (inactive)
COC(=O)[C@]12CCCCC=C1N(CCC1=CCCCC1)C(=O)[C@H](CC(=O)NCC1CCCCC1)C2 | -2.3% (inactive)
Nc1nnnn1/N=C/c1cccs1 | 2.77% (inactive)
C/C(=N\NC(=O)Cc1ccc(Cl)cc1)c1ccccn1 | -85.5% (active)
COC(=O)c1ccc2nc(-c3ccccc3)c(Cc3ccc(OC)cc3C)n2c1 | 0.0747% (inactive)
COc1ccc(Cc2nnc(SC)[nH]c2=O)cc1 | 0.132% (inactive)
COc1cccc(-c2ccc3c(c2)S(=O)(=O)c2cccc(C(=O)O)c2C3=O)c1OC | -5.18% (inactive)
O=[N+]([O-])c1ccc2nc(-c3ccccn3)[nH]c2c1 | -72.6% (active)
COc1ccccc1C(=O)NCC(=O)OCC(=O)NNC(=O)c1ccc(Br)cc1 | -6.57% (inactive)
CC1Cc2[nH][nH]c(=O)c2C(C2CC2)O1 (configuration not stated) | -3.07% (inactive)
O=c1[nH]c2cccnc2n(CCNc2ncc(C(F)(F)F)cc2Cl)c1=O | 5.43% (inactive)
Cc1cccc(NC(=O)c2cc(N3C(=O)CCC3=O)ccc2Cl)n1 | 3.08% (inactive)
O=C(NCCCc1ccccc1)C(=O)NCC1OCCN1S(=O)(=O)c1ccccc1 (configuration not stated) | 5.49% (inactive)
Cc1cc(NC(=O)CSc2nnc(-c3ccc(Cl)s3)o2)no1 | -86.8% (active)
CNc1ccc(NC(C)=O)cc1[N+](=O)[O-] | -0.656% (inactive)
O=C1OCCOC2CCCc3oc(-c4ccccc4)c1c32 (configuration not stated) | -10.5% (inactive)
Cc1ccc(CNC(=O)C2CCN(S(=O)(=O)c3ccc4nc5c(c(C(=O)O)c4c3)CC(C)CC5)CC2)cc1 (configuration not stated) | -65.1% (active)
Cc1ccc(S(=O)(=O)N2CC3C(=O)C[C@@H](c4ccccc4Cl)N(S(=O)(=O)c4ccc(C)cc4)C3CC2c2ccccc2)cc1 (some centres not stated) | -4.43% (inactive)
COC(=O)[C@@]1(Sc2ccc(C)cc2)CC(=O)N(c2cccc(SC)c2)[C@@H]1c1ccccc1 | -16.4% (inactive)
Cc1nc2ccccc2nc1N/N=C/c1ccc(O)cc1O | -69.1% (active)

SMILES | activity change
CCOC(=O)[C@]12CCCC=C1N(CCC1=CCCCC1)C(=O)[C@H](CC(=O)N1CCOCC1)C2 | 8.54% (inactive)
Nc1ncnc2c1ncn2[C@@H]1O[C@H](CNCc2cccn2-c2nccs2)[C@@H](O)[C@H]1O | 0.147% (inactive)
Cc1ccc(-c2c(N)nc3ncccn23)cc1 | -9.22% (inactive)
CCC(C)C(CO)NC(=O)/C=C/[C@H]1O[C@@H](n2cnc3c(NC(=O)c4ccccc4)ncnc32)[C@H](O)[C@@H]1O (some centres not stated) | -67.4% (active)
O=C(NCCN1CCOCC1)Nc1cccc(Cl)c1 | 3.67% (inactive)
COc1ccc(C(=O)/C=C/Nc2ccccn2)cc1 | 3.99% (inactive)
CCN(CC)c1ccc(NC(=O)c2ccc(Cl)nc2)cc1 | -10.4% (inactive)
CCOC(=O)N1CCN(C(=O)C[C@@H]2C[C@@]3(C(=O)OC)CC(C)(C)CC=C3N(Cc3ccco3)C2=O)CC1 | -1.81% (inactive)
Nc1nc2ncccn2c1-c1ccccc1 | 3.63% (inactive)
Cc1ccc(/C=C/C(=O)OCC(=O)Nc2cccnc2Cl)cc1 | -0.924% (inactive)
Cc1ccc(S(=O)(=O)C2C(=O)NC3(C)CC2c2ccccc2O3)cc1 (configuration not stated) | 6.28% (inactive)
O=[N+]([O-])c1ccccc1S(=O)(=O)Nc1cccc2cccnc12 | -91.7% (active)
C/C(=N\Nc1ccc(Cl)nn1)c1ccccc1O | -71.4% (active)
COc1cc(N2CCCC2)c(OC)cc1/C=C(/C#N)c1cccc(Br)c1 | -67% (active)
COc1ccc(NC(=O)CCC(=O)Nc2cc(OC)c(NC(=O)c3ccco3)cc2OC)c(OC)c1 | -72.1% (active)
Cc1ccc(S(=O)(=O)N(CC(=O)N/N=C/c2ccc(F)cc2)c2cccc3cccnc23)cc1 | -0.495% (inactive)
Cc1cc([N+](=O)[O-])c(NC2CCCCC2)c([N+](=O)[O-])c1 | -69.3% (active)
O=C(CSc1cccc2cccnc12)N/N=C/c1cccnc1 | -80.7% (active)
Cc1nc2c(OCc3ccc(Cl)cc3Cl)cccn2c1N(C)CC1CC1 | -5.16% (inactive)
CCOc1ccc(CCN2C(=O)C(=O)N([C@@H](CC(C)C)CN3CCC[C@H]3CN3C(=O)C(=O)NC[C@@H]3Cc3ccccc3)C[C@@H]2CC(C)C)cc1 | -1.05% (inactive)
CCN(CC)c1ccc(/C=N/NC(=O)c2cnccn2)c(O)c1 | -91.7% (active)
Cc1nc2ccccc2n1CC(=O)N/N=C/c1cccs1 | -11.4% (inactive)

SMILES | activity change
O=C(CN1C(=O)C2C3C=CC(C3)C2C1=O)Nc1nc(-c2ccccn2)cs1 (configuration not stated) | -80.4% (active)
CC[C@]1(c2ccccc2OC)C(=O)N(C(=O)OC)N1C(=O)OC | -0.457% (inactive)
Cc1cc([N+](=O)[O-])c(=O)[nH]c1C | 4.44% (inactive)
O=C(NCCN1C(=O)C2C3C=CC(C3)C2C1=O)Nc1ccccn1 (configuration not stated) | 2.02% (inactive)
Cc1c(NS(=O)(=O)c2ccc(NC3CCCC3)c([N+](=O)[O-])c2)c(=O)n(-c2ccccc2)n1C | -0.483% (inactive)
O=C1Nc2ccccc2-n2nnnc2C1N1CCN(c2cccc(C(F)(F)F)n2)CC1 (configuration not stated) | 0.68% (inactive)
Cc1ccc(C(=O)Nc2c(-c3ccccc3)[nH][nH]c2=O)cc1 | 3.7% (inactive)
CC(C)NC(=O)C(=O)NCCCOC(C)C | 7.72% (inactive)
Cc1nc2ccccc2c(C(=O)O)c1-c1ccccn1 | 7.28% (inactive)
C/C(=N\Nc1cccc(C(=O)O)c1)c1ccc2c(c1)Nc1ccccc1S2 | -18.9% (inactive)
COc1ccc(OC)c(/C=N/NC(=O)c2ccc[n+](CC(=O)c3ccccc3)c2)c1 | -5.56% (inactive)
CCCCCNC(=O)C1C(=O)Nc2ccccc2C(=O)N1C(C)(C)C (configuration not stated) | 1.59% (inactive)
CC1(C(=O)NCc2ccccc2)CSCC(=O)N1CCCn1ccnc1 (configuration not stated) | -4.73% (inactive)
Cc1[nH]nc(SCC(=O)NCC(C)C)c1[N+](=O)[O-] | 3.57% (inactive)
O=C(NCc1ccccc1)C(c1ccc(F)cc1)N1CCN(C(=O)C2CCCO2)CC1 (configuration not stated) | 20.6% (inactive)
Cc1cc(C)n2c(Nc3c(C)cccc3C)c(CCc3ccccc3)nc2n1 | -0.972% (inactive)
CC(=O)C[C@@H]1OC[C@H](C)N1S(=O)(=O)c1ccc(C)cc1 | -0.665% (inactive)
S=C(Nc1cccnc1)Nc1ccccn1 | 6.86% (inactive)
O=C(/C=C/[C@H]1O[C@@H](n2cnc3c(NC(=O)c4ccccc4)ncnc32)[C@H](O)[C@@H]1O)NCc1ccccc1 | -0.266% (inactive)
COc1ccc(C(=O)NNC(=O)c2cc(C)[nH]n2)cc1 | 1.78% (inactive)
O=C(O)c1ccc2c3c(cccc13)C(=O)N(OS(=O)(=O)c1ccccc1)C2=O | -77.1% (active)
O=C(N/N=C/c1cc([N+](=O)[O-])ccc1O)/C(=C\c1cccs1)NC(=O)c1ccccc1 | -90.3% (active)

SMILES | activity change
O=C1NC[C@@H](CCCCN2CCN(CCc3ccc(O)cc3)C(=O)C2=O)N(CC2CCCCC2)C1=O | 3.55% (inactive)
COC(=O)[C@]12CCCCC=C1N(CCC1=CCCCC1)C(=O)[C@H](CC(=O)N1CCSCC1)C2 | -5.23% (inactive)
Cc1cccc(C)c1NC(=O)CN1CCN(c2ccc(F)cc2)CC1 | -0.798% (inactive)
CC1CCCCC1NC(=O)COc1ccc(C#N)cc1 (configuration not stated) | -10.9% (inactive)
COC(=O)c1scc(S(=O)(=O)C(C)(C)C)c1-n1cccc1 | 5.88% (inactive)
CCOC(=O)[C@]12CCCC=C1N(CCC1=CCCCC1)C(=O)[C@H](CC(=O)N1CCSCC1)C2 | -5.61% (inactive)
O=C(CN1CCN(Cc2ccccc2)CC1)NC(c1ccccc1)c1ccccc1 | -3.09% (inactive)
CCC(C)CN1C(=O)CN(S(C)(=O)=O)CC1(C)C(=O)Nc1ccc2c(c1)OCCO2 (configuration not stated) | 16.6% (inactive)
C=CCn1c(COc2cccc3cccnc23)nnc1SCC(=O)OC | 0.499% (inactive)
COc1ccc2c(c1)N(C)/C(=C1/SC(=S)N(NC(C)=O)C1=O)S2 | -8.77% (inactive)
Cc1ccc(NC(=O)c2nc[nH]c2C(=O)N[C@@H](CCCCNC(=O)OC(C)(C)C)C(=O)OC(C)(C)C)cc1 | -3.47% (inactive)
C=CCOc1ccccc1/C=N/NC(=O)Cc1ccccc1 | -1.77% (inactive)
CO[C@@H]1CN(C)C(=O)c2cc(NC(=O)Nc3cc(F)ccc3F)ccc2OC[C@H](C)N(C(=O)c2ccccn2)C[C@@H]1C | -5.82% (inactive)
O=c1/c(=C/c2ccc(CNS(=O)(=O)c3ccccc3)o2)sc2n1CCN=2 | -74.2% (active)
CCCCC(=O)NC(c1ccc(OC)c(OC)c1)c1ccc2cccnc2c1O (configuration not stated) | -90.3% (active)
COc1ccccc1C(=O)NCCC(=O)N(C)Cc1cccnc1 | 6.46% (inactive)
CC1(C(=O)Nc2ccc3c(c2)OCCO3)CN(S(C)(=O)=O)CC(=O)N1Cc1cccc(F)c1 (configuration not stated) | 6.88% (inactive)
CCOc1cccc2c1OC1(CCCCC1)N1N=C(c3cccnc3)CC21 (configuration not stated) | -13.8% (inactive)
CCC(c1nc2ccccc2[nH]1)n1c(=O)c(-c2cccs2)nc2ccccc21 (configuration not stated) | 9.68% (inactive)
Cc1ccc(-c2cnc(C(O)c3cccc(C)c3C)[nH]2)cc1 (configuration not stated) | -9.73% (inactive)
COc1ccc(-n2c(C)cc(C(=O)CN3C(=O)NC4(CCc5ccccc54)C3=O)c2C)cc1 (configuration not stated) | -14.9% (inactive)
